# A selection: hits, their analogues and other compounds. The true share with any hit is near 1.3%.
# C-LANA FP – inhibitors of KSHV LANA C-terminal domain DNA binding; inhibition, % at 9 µM; 0.078% of 340,000 active; MBP-C-LANA/FAM-LBS DNA binding, fluorescence polarization;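 active means highest replicate inhibition at or above 60% at 9 µM, even if other replicates fall short; inactive means all replicates below 60% inhibition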;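 further: 0% = neutral control wells and 100% = 4 µM acridine orange control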
# Keap1 Nrf2 FP – Keap1-Nrf2 (human) interaction inhibition; 0.15% of 340,000 active; Keap1 Kelch-Nrf2 peptide fluorescence polarization, 1536-well; Q14145; AID 504523; inhibition, % at 9.4 µM; in the data active means inhibition above about 12%;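 further: human Keap1 Kelch domain with fluorescein labeled Nrf2 9mer peptide probe; 0% = neutral control wells and 100% = peptide positive control; higher means more block of Keap1 binding to Nrf2 peptide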
# GLD-1 TGE inh – GLD-1-TGE RNA interaction inhibition (C. elegans); Q17339; purified GLD-1 + fluorescein TGE RNA, fluorescence polarization; inhibition, % at 5.96 µM; 0.44% of 320,000 active; AID 2280;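 active means percent inhibition above a per-plate cutoff, the plate mean of test compounds plus 3 SD, cut at about 30% in these data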;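 further: 0% = DMSO wells with GLD-1 and probe and 100% = wells lacking GLD-1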
# MCL1 BIM primary – inhibitors of human MCL1 binding to BIM-BH3 peptide | Q07820 | GST-MCL1 / FITC-Bim-BH3 fluorescence polarization | inhibition, % at 10.9 µM | 0.68% of 320,000 active;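 active means inhibition above the mean inhibition of all tested compounds plus 3 SD, set per campaign, cut at about 40% in these data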;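 further: 0% = DMSO wells and 100% = unlabeled Bim-BH3 peptide control; higher means more loss of mP so more displacement of Bim peptide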
# E coli Lon inh – E. coli protease La inhibition; inhibition, % at 7.94 µM; 0.42% of 360,000 active; P0A9M0; purified E. coli Lon protease, fluorescence polarization; AID 602123; in the data active means inhibition above about 13%, passing the limit was not always enough;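 further: 0% = enzyme with probe and DMSO and 100% = no enzyme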
# Target sequence (P0A9M0 whole entry, looked up): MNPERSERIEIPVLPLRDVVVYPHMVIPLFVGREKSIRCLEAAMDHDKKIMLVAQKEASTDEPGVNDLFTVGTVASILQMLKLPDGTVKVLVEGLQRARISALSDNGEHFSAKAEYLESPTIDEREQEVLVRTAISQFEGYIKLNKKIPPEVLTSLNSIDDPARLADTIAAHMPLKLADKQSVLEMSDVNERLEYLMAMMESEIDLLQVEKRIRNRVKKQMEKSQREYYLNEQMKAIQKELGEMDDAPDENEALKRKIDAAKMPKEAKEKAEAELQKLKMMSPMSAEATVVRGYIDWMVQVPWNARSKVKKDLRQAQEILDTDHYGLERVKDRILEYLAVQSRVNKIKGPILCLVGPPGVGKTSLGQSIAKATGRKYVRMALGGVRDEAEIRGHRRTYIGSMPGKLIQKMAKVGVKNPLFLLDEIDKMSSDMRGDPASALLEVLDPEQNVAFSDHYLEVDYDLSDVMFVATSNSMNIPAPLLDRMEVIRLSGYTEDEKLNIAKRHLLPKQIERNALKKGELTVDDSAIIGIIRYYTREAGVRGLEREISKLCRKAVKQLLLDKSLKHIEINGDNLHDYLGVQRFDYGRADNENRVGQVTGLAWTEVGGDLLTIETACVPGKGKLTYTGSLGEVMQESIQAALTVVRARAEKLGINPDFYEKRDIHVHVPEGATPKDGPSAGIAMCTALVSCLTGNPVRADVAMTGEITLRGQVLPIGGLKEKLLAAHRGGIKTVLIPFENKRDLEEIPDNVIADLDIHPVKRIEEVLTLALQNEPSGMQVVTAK
# BCLXL inh – Bcl-xL (human) inhibition | AID 2129 | 0.7% of 320,000 active | GST-Bcl-xL / FITC-Bim BH3 peptide fluorescence polarization | inhibition, % at 10.9 µM | Q07817;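 active means inhibition above the mean of all tested compounds plus 3 SD, cutoff set per campaign, cut at about 30% in these data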;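 further: 0% = DMSO wells and 100% = unlabeled Bim-BH3 peptide competitor; inhibitors lower millipolarization by displacing the labeled peptide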
# An asterisk follows results filed as active; nt = no result given.
SMILES,C-LANA FP,Keap1 Nrf2 FP,GLD-1 TGE inh,MCL1 BIM primary,E coli Lon inh,BCLXL inh
Nc1ccc(O)c(C(=O)O)c1,nt,nt,18,76*,nt,35*
Cc1ccccc1-c1nc2sc(C)c(C)c2c(=O)o1,-1,-1,3,-8,-5,8
Cc1ccccc1NS(=O)(=O)c1ccc2c3c(cccc13)C(=O)N2C,0,3,5,2,-4,2
COc1cccc(CCN2C(=O)C(=O)N([C@@H](CNCc3ccccc3)Cc3ccccc3F)C[C@@H]2C(C)(C)C)c1,nt,nt,181*,6,nt,5
CCCOc1ccc(N2C(=O)CC(NCCNc3ccc(S(=O)(=O)CC)cc3)C2=O)cc1 (stereo unspecified),-2,-7,2,4,2,59*
CN(C)/C=N/n1cnc2ccccc2c1=O,2,-3,0,1,1,34*
COc1ccc(CC(=O)NNC2=Nc3cccc4cccc2c34)cc1OC,0,-2,4,1,-1,4
Cc1ccc(C(=O)CSc2nnc(-c3ccco3)n2C)cc1,-1,-1,3,6,-2,-1
O=C(c1ccc([N+](=O)[O-])cc1)n1nc(-c2ccccc2)nc1NCc1ccc(F)cc1,0,1,24,37,1,38*
Cc1c(Cl)cnc(NC(=O)COC(=O)C2CC2)c1Cl,0,-3,11,nt,-1,nt
Cc1ccc(-c2cc(C(=O)Nc3cc(C)on3)no2)cc1,-1,-4,47*,28,-2,37*
Nc1c(Cl)ncnc1N/N=C/c1ccccn1,nt,nt,19,23,nt,15
Cc1oc(-c2ccccc2)cc1C(N)=O,1,0,7,7,-3,10
Cc1ccc(C(c2sc3ncnn3c2O)N2CC(C)CC(C)C2)cc1 (stereo unspecified),-2,2,-2,-6,-12,56*
CC(C)(CS(=O)(=O)[O-])NC(=O)CC[N+](C)(C)CCO,82*,-1,-6,4,-5,3
CC(=O)[C@H]1[C@H](c2cccc(Cl)c2)C(C#N)(C#N)[C@@H]2c3ccccc3C=CN21,nt,nt,34*,26,nt,31*
CCOC(=O)c1c(C)oc2c1c(C(c1ccccc1)N1CCOCC1)c(O)c1ccccc12 (stereo unspecified),2,-1,9,3,5,1
Nc1cc2nsnc2cc1Br,7,-85,11,41*,5,42*
Cc1nn(C)c(C)c1CN(C)C(=O)C1c2ccccc2Oc2ccccc21,4,2,30,37,7,31*
COC(=O)C1Sc2[nH]c(=O)sc2C(c2ccc(Cl)cc2)C1C(=O)OC (stereo unspecified),1,-2,6,4,0,8
COCCCNc1oc(COc2ccc(Cl)cc2Cl)nc1C#N,1,-1,-7,-5,3,1
CCCCn1c(-c2ccccc2C)nc2cc3[nH]c(=O)c(C(C)C)nc3cc21,1,3,7,32,-2,30*
COc1ccc(-c2coc3cc4oc(=O)cc(-c5ccccc5)c4cc23)cc1F,1,2,3,-3,-4,37*
CCN1CCc2c(C#N)c(N3CCOCC3)nc(NCCO)c2C1,12,4,27,40,5,44*
CCc1ccc(C=C2SC(=S)N(CCCC(=O)Nc3ccc(C(=O)O)cc3)C2=O)cc1,nt,nt,nt,nt,-5,nt
SMILES,C-LANA FP,Keap1 Nrf2 FP,GLD-1 TGE inh,MCL1 BIM primary,E coli Lon inh,BCLXL inh
CC(NC(=O)Nc1ccc([N+](=O)[O-])cc1)C(c1cccs1)N1CCCC1 (stereo unspecified),0,0,4,2,13,52*
COc1ccc(NC(=O)C2Cc3c(-c4cccc(NC(C)=O)c4)ccnc3O2)cc1 (stereo unspecified),nt,nt,nt,nt,-2,nt
CCOc1cc(CNCCO)cc(Br)c1OCc1cccs1,-1,-2,-2,1,-3,-2
CCN(CC(=O)NCc1cccs1)C(=O)c1ccc(S(=O)(=O)Nc2ccccc2)cc1,-1,-3,-2,2,-6,5
Cc1cccc(N2CCN(C(=O)Cc3cn(C)c4ccccc34)CC2)c1C,1,-3,18,44*,0,48*
Nc1ccccc1C(=O)Nc1cccc2ccccc12,-2,2,nt,nt,9,nt

# High-throughput results deposited in PubChem by several laboratories.
